# According to ChEMBL document CHEMBL3988442, “University of Dundee, Small-Polar-MMV Screening Library” (2021):
# Out of some 38,000 compounds screened, about 1,200 (3.2%) showed an effect of 50% or more. The median lay at about -58%. For the sample, strong results were picked, then their nearest neighbours and some compounds at random.
# Test system: Plasmodium falciparum
# Experiment: Calibr Malaria Delayed Death Assay SOP
# Type: functional, organism-based
# Set-up: scale not given: in the data most compounds retested in dose-response had high values
# Settings: concentration 4.99e-06 (unit not given; other assays of the set use mol/L)
row,Compound,Percent Effect
1,CC1c2ncc(COCC3CC3)n2CCN1C(=O)c1ccnnc1 (stereo not drawn),2.24%
2,Cc1nc(C)n(CC2CCCN2Cc2nc(N)c3ccccc3n2)n1 (stereo not drawn),-104.3%
3,CC(C)Oc1cccc(C(O)CNC(=O)NCc2cccs2)c1 (stereo not drawn),-103.2%
4,CC(=O)c1c(C)nn(CC(=O)Nc2ccc(F)cc2)c1C,-45.58%
5,CO[C@H]1CC[C@H]2[C@H]1OCCN2C(=O)c1nn(C)c2ccccc12,-87.32%
6,CCCNS(=O)(=O)Cc1ccc(Br)cc1,-18.14%
7,CCc1cc(N2C[C@H](C3CC3)[C@@H](N)C2)nc(N2CCCC2)n1,69.94%
8,CCn1cc(CN2CCN(Cc3cc(C)cc(C)c3)C(=O)C2)cc1C#N,66.78%
9,Clc1ccc(CN2CCCC(Cn3cncn3)C2)c2ncccc12 (stereo not drawn),63.13%
10,CSCc1cc(F)ccc1CNCc1cccnc1,1.167%
11,O=C(Cn1ccc2sccc2c1=O)NCCC1=CCCCC1,-67.23%
12,CNC(=O)[C@@]12CCC3(CCN(S(=O)(=O)C4CC4)CC3)[C@@H]1CN(C(C)=O)C2,-121.6%
13,Cc1nc(-c2ccco2)ccc1C(=O)NCCC(=O)N1CCCCC1,-60.18%
14,CCn1ccnc1CN1CCCC1c1c(C)nn(C)c1OC (stereo not drawn),-32.78%
15,O=C(c1ccco1)N1Cc2nccn2CC(Cn2ncccc2=O)C1 (stereo not drawn),-89.1%
16,OC1(CNC2CCN(c3ccccn3)CC2)CCc2ccccc21 (stereo not drawn),27.14%
17,O=C(NCCN1CCC(c2cccs2)CC1)Nc1cccs1,62.79%
18,Clc1cc(NCc2ccncc2)nc2[nH]ccc12,63.3%
19,Cc1cccc(C2CCCN(C(=O)c3ccncc3)C2)n1 (stereo not drawn),-31.2%
20,Fc1ccc(CN2CCO[C@H]3[C@H](OCC4CCCC4)CC[C@@H]32)cc1.O=C(O)C(F)(F)F,-74.43%
21,CC(C(=O)N1CCc2sccc2C1)N1CCCN(C2CC2)CC1 (stereo not drawn),19.49%
22,CO[C@@H]1CCN(Cc2ccc(C)o2)[C@H]1Cc1ccccc1.O=C(O)C(F)(F)F,-53.14%
23,CCC(CNC(=O)COC)Oc1cccc(F)c1 (stereo not drawn),-58.01%
24,CCC(Nc1cccc(Oc2ccccn2)c1)C(N)=O (stereo not drawn),-89.12%
25,CCOC(=O)C(C)NC(=O)N1CCN(c2nc3ccccc3n2C)CC1 (stereo not drawn),-114%

row,Compound,Percent Effect
1,COCC(=O)NC1CC2(CCN(CCN(C)C)CC2)c2ccccc21 (stereo not drawn),-44.07%
2,CCn1nc(C)c2ccn(CC(=O)NCCN3CCCCC3)c(=O)c21,-46.75%
3,CC(C)N(CCNC(=O)c1ccc(S(=O)(=O)NC2CC2)cc1)C(C)C,3.108%
4,CC(C)n1ccnc1C1CCN(C(=O)c2ccccc2)CC1,-13.68%
5,COCCNC(=O)[C@@H]1CCO[C@@H]2CCN(Cc3cnn(C)c3)C[C@@H]21,-0.06334%
6,Cc1ccnc(OC[C@]23COC[C@H]2CN(C(=O)C2=CCCCC2)C3)n1,-29.48%
7,CC(C)Nc1nc2c(c(N(C)C)n1)CCN(Cc1nccn1C)CC2.O=C(O)C(F)(F)F,53.11%
8,OCCN1CCN(Cc2coc(-c3cccc(F)c3)n2)CC1,-200.4%
9,CN(C)CCNC(=O)C1Cc2nc(-c3ccccc3)sc2N1CC1CC1.O=C(O)C(F)(F)F (stereo not drawn),89.72%
10,Cn1nc(CN2CCCN(C3CCCC3)CC2)c2c(Cl)cccc21,68.46%
11,Cc1ccc(N2CCN(C(=O)CCc3ccc(O)cc3)CC2=O)cc1,-38.56%
12,CC(O)CN1CCN(Cc2cccc(C(=O)N(C)C)c2)CC1 (stereo not drawn),-48.6%
13,O=C(c1cnccn1)N1C[C@@H]2CC[C@H](C1)N(S(=O)(=O)c1cccnc1)C2,-81.69%
14,O=C(O)C(F)(F)F.O=C(O)C(F)(F)F.O=C(O)C(F)(F)F.c1cnc(N2CCN(C3CCC[C@@H]4CN(CC5CC5)C[C@H]34)CC2)nc1 (stereo partly drawn),48.04%
15,CCc1nc2n(n1)CC(NCc1noc(-c3ccc(C)cc3)n1)CC2 (stereo not drawn),-102.8%
16,Cc1csc(NC(=O)[C@@H]2C[C@H]3[C@H](CCN3S(C)(=O)=O)O2)n1,-110.3%
17,CC(C)(C(=O)NCCCC(N)=O)c1cccc(Br)c1,-41.82%
18,Cc1nc(C)n(CC2CCCN2Cc2ncc(C(C)(C)C)o2)n1 (stereo not drawn),60.71%
19,CN(Cc1cccnc1)c1nc(-c2ccccn2)nc2c1CCNCC2,53.3%
20,COc1ccc2c(ccn2CC(=O)NC[C@@H]2CCCN3CCCC[C@H]23)c1,-61.04%
21,COc1ccc(CCNCc2ccco2)cc1OC,3.158%
22,O=C1CC(c2ccc(C(=O)O)cc2)c2c(sc3c2CCCC3)N1 (stereo not drawn),-5.696%
23,CSc1ccc(-c2nc(CN3C[C@@H](C)NC[C@@H]3C)c(C)o2)cc1,-63.77%
24,Cc1ccc(CN2CCc3ncnc(-c4ccoc4)c3CC2)o1.O=C(O)C(F)(F)F,-147%
25,CC1(C)CN(C(CNS(N)(=O)=O)c2ccc(Cl)cc2)CCO1 (stereo not drawn),-0.7806%

row,Compound,Percent Effect
1,CNc1nc2c(s1)C(=O)CN(C(=O)NCCc1ccccc1)C2,-35.41%
2,COc1cc(CCC(=O)NCC2CC2)ccc1OCC(F)(F)F,-33.72%
3,O=C(NCc1ccccc1)NCC1CCN(Cc2ccsc2)CC1,-54.93%
4,O=C(O)C(F)(F)F.OCCN1CCC(F)(F)C2(CCN(c3cnccn3)C2)C1 (stereo not drawn),-58.35%
5,CCC(O)Cn1cc(C2=CCN(Cc3ccc(OC)cc3)CC2)cn1 (stereo not drawn),67.35%
6,OC1(CN2CCCC2)CCCN(Cc2cnc(-c3ccccc3)nc2)C1 (stereo not drawn),13.01%
7,Cc1noc(C)c1C(C)NC(=O)N1CCN(c2cccs2)CC1 (stereo not drawn),-38.18%
8,CCNC(=O)CN1CCC(OCC2CCCO2)CC1 (stereo not drawn),-42.16%
9,Cc1c(C(=O)NCCC(C)C)nnn1-c1cccc2c1CCN(C)C2,-15.36%
10,O=C(NCCc1ccncc1)[C@H]1C[C@@H]2CCN(c3nncs3)C[C@H]2O1,-93.92%
11,COC(=O)CCCC(=O)N1CCCCC1c1ccc(F)cc1 (stereo not drawn),-184.4%
12,Cc1cc(-n2cccn2)ccc1CN1CCC(O)(CN2CCCCC2)C1 (stereo not drawn),60.7%
13,CCCN(CCC)c1ncc(S(=O)(=O)c2ccc(C)cc2)c(N)n1,12.69%
14,Cc1ccc2c(c1)C1(CC2)CCN(CC(=O)O)CC1.O=C(O)C(F)(F)F,-81.36%
15,COc1ccc(CN2C[C@@H]3OCCN(CCN4CCCC4)[C@@H]3C2)cc1.O=C(O)C(F)(F)F.O=C(O)C(F)(F)F.O=C(O)C(F)(F)F,62.07%
16,CCOC(=O)[C@H]1[C@@H](O)C(=O)N(C)C12CCN(C(=O)C(CC)CC)CC2,-15.32%
17,Cc1noc(C)c1CN1CCC2(CCN(Cc3cccc(F)c3)CC2)C1.O=C(O)C(F)(F)F.O=C(O)C(F)(F)F,66.34%
18,Cc1ncc2c(n1)CN(Cc1nc3ccccc3o1)CC2,-59.98%
19,CSc1ccc(OCCN2CCNC(=O)CC2)cc1,-70.99%
20,CN(C)c1ccc(CNC2=NCCCN2)cc1.I,-57.09%
21,CC(=O)Nc1ccc(CNCc2cccnc2N(C)C)cc1,-87.09%
22,CCC1(CNC(=O)NC(c2nnc3n2CCC3)C(C)C)CCC1 (stereo not drawn),-142%
23,Cc1cc(C2CCCN2CCC(=O)N2CCc3sccc3C2)no1 (stereo not drawn),-5.731%
24,c1ccc(CCN2CCN(c3ccc4nncn4n3)CC2)nc1,-102.7%
25,COc1ccc(CNCc2cc(Br)c3c(c2)OCO3)cc1,-51.11%

row,Compound,Percent Effect
1,CCOCc1nc2c(c(N(C)Cc3nonc3C)n1)CCNCC2,45.51%
2,O=C(O)C(F)(F)F.O=S(=O)(C1CC1)N1CCC2(CCCN(c3ncccn3)C2)C1 (stereo not drawn),-10.57%
3,COc1cc(C)ccc1OCCN1CC[C@@]2(O)CCNC[C@H]2C1,-90.26%
4,COCc1ncc(-c2nccn2CCS(C)(=O)=O)cn1,-109%
5,CC(C)CCN1CCN(CC(=O)Nc2ccc3nsnc3c2)CC1,-73.84%
6,CCOc1cccc(C(C)NC(=O)N2CCC(C(N)=O)CC2)c1 (stereo not drawn),-34.65%
7,Cc1nc2sccn2c1CNc1ccc(C(=O)O)cc1,-70.26%
8,CN1[C@H](Cn2cncn2)C[C@@H]2CN(Cc3cccc(C#N)c3)CC[C@@H]21.O=C(O)C(F)(F)F.O=C(O)C(F)(F)F,-71.32%
9,CCCN1CCC(CNC(=O)C2(c3ccccc3)CCC2)C1 (stereo not drawn),65.3%
10,N#Cc1cccc(OCCN2CCC(C(=O)N3CCOCC3)CC2)c1,-57.78%
11,Cc1ocnc1C(=O)N1CC[C@@H](O)[C@@H](O)[C@H](N2CCC(F)(F)CC2)C1,-140.1%
12,CC(C)C1CCCN1C(=O)c1ccc(-n2ncc(C#N)c2N)cc1 (stereo not drawn),71.17%
13,Cc1nccn1Cc1nnc(C2CCCN(Cc3ccncc3)C2)n1C (stereo not drawn),-18.97%
14,c1cncc(-c2nc(C3CC3)ncc2-c2ccnc(N3CCCC3)n2)c1,-168.7%
15,OCCN1CCC(CNCc2cn(-c3ccccc3)nn2)CC1,-75.43%
16,CCNC(=O)c1ccc(N2CCCC(c3nccn3C(C)C)C2)nc1 (stereo not drawn),-31.13%
17,CCc1nc(C(=O)N(CC)CC(=O)Nc2cc(Cl)ccc2C)c[nH]1,-127.3%
18,N#Cc1c(N)nc2c(c1-c1c[nH]nc1C1CCCCC1)CNCC2,6.508%
19,CCCc1cncnc1N1CCC2(CCC(=O)N(C3CCCC3)C2)CC1,27.32%
20,Cc1cccc2c(CCNC(=O)NCCC[S+](C)[O-])c[nH]c12 (stereo not drawn),-83.64%
21,O=C(NC1CCCN(CCCc2ccccc2)C1)c1ccc(Cl)s1 (stereo not drawn),59.33%
22,O=C(NCc1ccco1)c1cc(N2CC[C@@H](O)C2)ccn1,-225.7%
23,Cc1nc[nH]c1CN1CCN(C(=O)C2CC2)[C@H]2CS(=O)(=O)C[C@H]21,-108.2%
